# Source: the supplement of paper PMC4166925
# ± gives the standard deviation of the averaged measurements. Over roughly 33,000 sequences, “E-score (dimensionless, -0.5 to 0.5)” has its median near -0.046; the highest 2% begin near 0.36. This is one part of a sample in which the highest values are shown more often than they occur.
# Tested on: T1, SpTbr T-box DNA-binding domain (GST fusion)
# T1 sequence: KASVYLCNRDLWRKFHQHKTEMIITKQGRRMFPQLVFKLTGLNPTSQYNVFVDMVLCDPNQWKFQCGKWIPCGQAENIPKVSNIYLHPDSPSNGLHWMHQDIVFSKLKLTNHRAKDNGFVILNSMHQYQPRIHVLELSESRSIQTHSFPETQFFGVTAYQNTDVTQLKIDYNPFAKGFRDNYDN
# Assay: PBM E-score of 8-mer (E-score (dimensionless, -0.5 to 0.5)); Tbr is Tbrain of the sea star Patiria miniata (Pm) or the sea urchin Strongylocentrotus purpuratus (Sp); higher = stronger binding preference
# Details: the construct has about 5 more residues each side
# Protocol: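 Universal protein-binding microarray (Agilent AMADID 016060, 60-bp probes with a 35-bp variable region) incubated with 200 nM GST-fused Strongylocentrotus purpuratus Tbr T-box DNA-binding domain (residues 362-554) in PBS pH 7.5. Scored for every ungapped 8-mer (given with its reverse complement) as E-score (range -0.5 to 0.5; >0.45 counts as bound) and Z-score of median probe intensity. Two replicate arrays (datasets 1 and 2).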
# 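Note: protein at 200 nM in PBS on universal double-stranded arrays.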
row,Sequence,PBM E-score of 8-mer
1,GAATCTTA,-0.197 ± 0.05
2,CATATCTA,-0.24 ± 0.025
3,CGAGATAC,-0.0218 ± 0.054
4,CGATACCC,-0.00698 ± 0.068
5,CCCGTTAC,-0.0493 ± 0.068
6,CCACGGGC,-0.227 ± 0.019
7,ACTCGCAG,0.0332 ± 0.026
8,CGGCCCTC,-0.119 ± 0.093
9,AGAATCGC,0.165 ± 0.045
10,AGGATGAT,-0.095 ± 0.066
11,AAGTGTAA,0.399 ± 0.018
12,ATGGTGGC,0.274 ± 0.028
13,GTCTCAGA,-0.0914 ± 0.014
14,TAACCGAA,-0.212 ± 0.034
15,CCCCAGCC,-0.0674 ± 0.013
16,GATGTCAA,0.197 ± 0.0064
17,GACGCCCA,-0.0155 ± 0.091
18,ATTTGGCG,0.118 ± 0.03
19,CTCAGCAC,0.171 ± 0.0069
20,CCTCGCAC,0.396 ± 0.032
21,GCGCTGTA,0.206 ± 0.014
22,AAAAGTGT,0.39 ± 0.016
23,TGCACCCA,-0.00634 ± 0.056
24,GACACATA,0.359 ± 0.005
25,GAAGGTGC,0.41 ± 0.019

row,Sequence,PBM E-score of 8-mer
1,GAACCTTA,-0.0824 ± 0.12
2,AGCTATTG,-0.0351 ± 0.028
3,GCTGTTCC,-0.0355 ± 0.05
4,CGGCGTCA,0.223 ± 0.02
5,GGGGGTCA,0.0604 ± 0.0046
6,AGTCTACG,-0.209 ± 0.008
7,ATCGCGAA,0.367 ± 0.032
8,CGGTGCCA,0.119 ± 0.02
9,GCTAGAAC,0.0971 ± 0.024
10,ACCGGTAC,-0.1754 ± 0.0017
11,AATGGCTA,-0.134 ± 0.02
12,CTGCGATC,0.106 ± 0.1
13,AGAAGGTG,0.386 ± 0.015
14,CATAACAA,0.00154 ± 0.064
15,CAGGTGAA,0.199 ± 0.031
16,AAACTACA,0.014 ± 0.14
17,GCTCGCAA,0.224 ± 0.021
18,AGCCACAC,0.311 ± 0.049
19,ATGTGGGA,0.234 ± 0.041
20,GGTTCGGA,-0.2634 ± 0.0013
21,ATAGCCCA,-0.13 ± 0.078
22,GAGTGAGA,0.346 ± 0.023
23,AGACACCT,0.4345 ± 0.003
24,CTCCTCAG,-0.0357 ± 0.025
25,ATGTAAAC,0.0731 ± 0.026

row,Sequence,PBM E-score of 8-mer
1,GGCACCCA,0.173 ± 0.021
2,CCAGTATC,-0.199 ± 0.063
3,ATGTGTGC,0.299 ± 0.0091
4,ACTTGTCA,0.4189 ± 0.00086
5,GTCGCGTA,0.0514 ± 0.011
6,ATACTAGA,-0.222 ± 0.11
7,GACCATAC,-0.206 ± 0.012
8,CGGTGAGA,0.257 ± 0.012
9,AGCGTCAA,0.317 ± 0.0075
10,CAGCTACG,-0.036 ± 0.0027
11,CCCACACC,0.438 ± 0.033
12,AACCTTCC,-0.169 ± 0.048
13,CAGGGATC,-0.17 ± 0.046
14,ACACTTCC,0.417 ± 0.016
15,GACACTTA,0.393 ± 0.0065
16,CCTTTAAC,0.141 ± 0.02
17,AAGGGTAT,-0.121 ± 0.02
18,CATCTCTA,-0.0506 ± 0.074
19,ACACCCGC,0.3794 ± 0.0031
20,ACTGGAGA,-0.123 ± 0.052
21,CCCTAACC,-0.113 ± 0.029
22,GGGTGTAA,0.386 ± 0.0076
23,CGACGCGA,0.159 ± 0.068
24,ACGCTGAG,-0.115 ± 0.075
25,AGACCTTC,-0.26 ± 0.016

row,Sequence,PBM E-score of 8-mer
1,AGTGCTAG,0.265 ± 0.049
2,CAGAAACC,-0.106 ± 0.08
3,CTCGGGTC,-0.0239 ± 0.0073
4,GGCCACAC,0.3886 ± 0.00083
5,GGTGCTAC,0.42 ± 0.007
6,ATCGAGGC,-0.0694 ± 0.048
7,GTTGCGAA,0.393 ± 0.0099
8,AGGAGGTC,-0.269 ± 0.036
9,ATCAAATA,-0.182 ± 0.015
10,CATGGGCC,-0.352 ± 0.015
11,CTTTTTTC,-0.0265 ± 0.039
12,ACGACACC,0.419 ± 0.02
13,CCGTCAAC,0.24 ± 0.021
14,CGTGTGGA,0.306 ± 0.0073
15,GTCTATAA,-0.0104 ± 0.0026
16,AGACTTTC,0.00343 ± 0.055
17,ACACACAA,0.148 ± 0.02
18,ACCGTTCC,-0.000825 ± 0.11
19,CTTACTCC,-0.125 ± 0.049
20,CCACAACC,0.113 ± 0.015
21,CCCTATCA,0.0101 ± 0.042
22,CGTGCGAG,0.373 ± 0.018
23,ATTGTGGA,0.0374 ± 0.11
24,GCTTGTCA,0.12044 ± 2.8e-05
25,ATGCGAGA,0.172 ± 0.017

row,Sequence,PBM E-score of 8-mer
1,TAAGCGAA,-0.0797 ± 0.053
2,CTTACGCC,0.177 ± 0.0022
3,CATCGCGA,0.197 ± 0.0055
4,AAGAGTAT,-0.163 ± 0.024
5,CGGCGCGA,0.3178 ± 0.00058
6,CCACACTC,0.374 ± 0.015
7,CACTTCAA,0.213 ± 0.013
8,CATCGATA,-0.00022 ± 0.06
9,CACACTTC,0.4456 ± 0.0039
10,TAGTGTAA,0.216 ± 0.061
11,ACACATTA,0.291 ± 0.031
12,CGAGGTGA,0.418 ± 0.01
13,ATGTGCCG,0.175 ± 0.032
14,ATAGCACC,0.387 ± 0.011
15,CTCGGGAC,-0.118 ± 0.062
16,GCTTCAAA,0.0158 ± 0.019
17,GATAACAC,0.414 ± 0.022
18,AGCCAGAA,-0.268 ± 0.024
19,ACCTATTC,0.0131 ± 0.033
20,AAACCTCT,-0.292 ± 0.061
21,ATCAGATA,-0.0339 ± 0.043
22,ACACACCA,0.287 ± 0.013
23,GGGCGCTA,0.314 ± 0.014
24,CGTCGACA,0.251 ± 0.031
25,ATATTAAA,-0.0775 ± 0.025

row,Sequence,PBM E-score of 8-mer
1,AAGTGCCA,0.4045 ± 0.0038
2,ACTGATGG,-0.00902 ± 0.051
3,ATTGAGGG,-0.243 ± 0.003
4,AAGTGCGC,0.194 ± 0.018
5,CACTTGTC,0.375 ± 0.012
6,ACGCAAGC,-0.101 ± 0.061
7,CTAGATAA,-0.00975 ± 0.025
8,CTCGCTAA,0.232 ± 0.043
9,ATCTCGGA,-0.276 ± 0.03
10,ACGAGCTA,-0.118 ± 0.015
11,ATAGGTGA,0.284 ± 0.032
12,GACACCCA,0.374 ± 0.032
13,CGTTGTTA,0.142 ± 0.034
14,GAATCGTA,-0.0254 ± 0.00061
15,GATGACAC,0.402 ± 0.0092
16,CTCACCAA,0.133 ± 0.059
17,AACACTTC,0.407 ± 0.0093
18,ACACATAG,0.306 ± 0.018
19,CACACCGC,0.332 ± 0.037
20,ATGTTAGA,-0.136 ± 0.095
21,GGGGTAAC,-0.0298 ± 0.022
22,ACAGCCAA,0.00932 ± 0.037
23,ACTGGTAC,-0.0857 ± 0.01
24,CGACACCG,0.257 ± 0.037
25,CGCACTTA,0.329 ± 0.0023

row,Sequence,PBM E-score of 8-mer
1,AGGTGACT,0.276 ± 0.001
2,GCACCTTA,0.404 ± 0.026
3,AGGCCTAT,-0.196 ± 0.034
4,AGCAACAG,-0.0121 ± 0.0042
5,GGACCTCC,-0.327 ± 0.017
6,GACCTCTA,-0.234 ± 0.033
7,ACGCGCGA,0.393 ± 0.023
8,CACACATC,0.4 ± 0.013
9,CTCCCTTC,-0.214 ± 0.037
10,AGTCTTGG,-0.101 ± 0.011
11,AGGTGTCG,0.486 ± 0.008
12,TAGGGCGA,-0.00769 ± 0.086
13,CGTCACAC,0.43 ± 0.011
14,CGCGTTTA,0.0979 ± 0.059
15,ACAGCCCT,-0.109 ± 0.054
16,CGCGCCTA,0.356 ± 0.037
17,AGGCGACG,0.301 ± 0.066
18,CACCTTTA,0.414 ± 0.0042
19,AGCTGTCA,0.382 ± 0.022
20,AGGTAAAA,-0.0157 ± 0.037
21,ATTCACTG,0.0169 ± 0.045
22,CAAGGAAC,-0.142 ± 0.03
23,AGGTTTGC,-0.0997 ± 0.11
24,AGTAGGTC,-0.0701 ± 0.038
25,CAGATTGA,-0.076 ± 0.021

row,Sequence,PBM E-score of 8-mer
1,ACGTGCCA,0.361 ± 0.033
2,AAGCGTGT,0.288 ± 0.012
3,AATCGCAT,0.113 ± 0.0034
4,CGATCCGA,-0.0614 ± 0.036
5,CAGACTCA,-0.0949 ± 0.051
6,ATTCGCGC,0.387 ± 0.012
7,GCTCACAA,0.174 ± 0.018
8,CCCCCATC,-0.0563 ± 0.053
9,ATGTCAAC,0.267 ± 0.024
10,GCTCTCAC,0.312 ± 0.028
11,GCCTAAGC,-0.159 ± 0.006
12,GGGTGACA,0.4258 ± 0.0018
13,TTGCTAAA,0.109 ± 0.08
14,ATGCGTGA,0.374 ± 0.0053
15,ACCGACAA,-0.0797 ± 0.034
16,ATTCGCAG,0.33 ± 0.013
17,ATTCACAC,0.4807 ± 0.0029
18,AGTTCTGA,-0.131 ± 0.043
19,AACAACAA,0.102 ± 0.0091
20,GTGCGATA,0.427 ± 0.0042
21,AGTGTTTA,0.245 ± 0.062
22,ACTCAAGC,-0.127 ± 0.023
23,AGGTGCGG,0.429 ± 0.025
24,AATTGGGA,-0.0875 ± 0.07
25,ACTTCGAG,0.0665 ± 0.024

row,Sequence,PBM E-score of 8-mer
1,GACACACC,0.321 ± 0.016
2,CTGAACAC,-0.0318 ± 0.035
3,ACGACACG,0.226 ± 0.042
4,GTGTGCTA,0.268 ± 0.025
5,ATTAGCAC,0.368 ± 0.038
6,AGGGGTGG,0.147 ± 0.069
7,CTGTTATA,0.137 ± 0.071
8,GCAGAAGA,-0.218 ± 0.017
9,ATCTTCAC,0.267 ± 0.02
10,AACGTGTC,0.372 ± 0.0067
11,AGGTGTAG,0.3922 ± 0.0034
12,TCTGTCAA,0.109 ± 0.046
13,ACCACACC,0.369 ± 0.029
14,CGCACCTC,0.453 ± 0.016
15,GCTGTGAA,0.4045 ± 0.0013
16,CAGAGAGA,-0.036 ± 0.025
17,CCAGCTTC,-0.142 ± 0.058
18,ACAATCAG,-0.0516 ± 0.0027
19,CACCTCGG,0.402 ± 0.0072
20,GAGTTGGA,-0.0967 ± 0.023
21,AGGGTGCG,0.402 ± 0.01
22,GGAGTCAA,-0.0304 ± 0.04
